The text below walks through data of PubChem BioAssay (NCATS).

Several values for one entry are separate records, joined by “and”; a condition that tells them apart may be missing. Equal entries are not always repeated. Inconclusive results are not listed. Activity calls are given as the source filed them. Unless noted, calls come from the whole dose curve; as a rule, active = well fitted curve in the direction sought with a large enough effect; inconclusive = small, poorly fitted or top-dose-only effect, or another doubt; inactive = no such curve, though single readings can be large; an effect the other way counts as inactive or inconclusive. Where only a bound is given, the exact number is not on record here.

Experiment [1] in a line: Cell Viability - BJ (AID 421; calls by dose curve;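 note: potency is the fitted concentration of half-maximal effect; cells exposed to compound for 40 hours at 37 °C before readout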). The settings on record: BJ fibroblast viability, qHTS. The procedure, abridged: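 Cytotoxicity in human BJ foreskin fibroblasts is scored as loss of cellular ATP after a 40-hour exposure, measured by luciferase luminescence. Controls are DMSO and 100 uM tamoxifen.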
(qHTS replaces the single test concentration by a dilution series.)

Experiment [2] can be described thus: Cell Viability - SK-N-SH (AID 435; calls by dose curve;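 note: potency is the fitted concentration of half-maximal effect; compound exposure lasted 40 h at 37 °C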). Particulars: SK-N-SH neuroblastoma cell viability qHTS. The method in brief: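 Human neuroblastoma line, 40 h exposure at 37 °C, ATP quantified via luciferase luminescence; DMSO and 100 uM tamoxifen define 0 and 100% inhibition for AC50 fitting.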
The nature of experiment [3]: Cellular Toxicity (caspase-3) Jurkat (AID 655).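 Note: cells exposed to compound for 16 h at 37 °C before reading.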 Particulars: Jurkat caspase-3 activation, luminescence, DMSO = 0%, tamoxifen = 100%; at 92.2 µM (top of the series). The procedure, abridged:
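qHTS in human Jurkat T-cell leukemia line: 16 hr compound treatment at 37 °C, caspase-3/7 activity measured by Caspase-Glo luminescence. AC50 derived from Hill equation.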

Experiment [4] in a line: Cellular Toxicity (caspase-3) SK-N-SH (AID 661). Particulars: SK-N-SH caspase-3 activation, qHTS, DMSO as zero, staurosporine as full; series mostly up to 91.7 µM. The procedure, abridged:
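Human SK-N-SH neuroblastoma cells, 1500/well, were exposed to compounds for 16 hours at 37 °C. Caspase-Glo 3/7 luminescence was normalized to DMSO (basal) and 10 uM staurosporine (100%), and AC50 came from a Hill fit.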

The nature of experiment [5]: Cellular Toxicity (caspase-3) N2a (AID 665).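 Note: compound exposure lasted 16 h at 37 °C before readout.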 Particulars: N2a cells, luminescence, normalized: DMSO 0%, 10 µM staurosporine 100%; at 92.2 µM (top of the series). The method in brief:
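Mouse N2a neuroblastoma cells, 1500 per well, treated 16 h at 37 °C in complete medium; caspase-3/7 activity by Caspase-Glo luminescence after 1 h. Normalized to DMSO and 10 uM staurosporine; AC50 from Hill fits.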

A short description of experiment [6]: Cellular Toxicity (caspase-3) Renal Proximal Tubule (AID 667).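 Note: cells exposed to compound for 16 hours at 37 °C before detection.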 Particulars: renal proximal tubule cells; at 91.7 µM (top of the series), primary cells freshly taken from rat, solvent-only wells 0%, staurosporine 100% unless noted. The method in brief:
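Caspase-Glo 3/7 read-out, rat primary kidney proximal tubule cells. Compound exposure 16 h, 37 °C; detection after 1 h at RT. Activity scaled to DMSO and 10 uM staurosporine.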

Experiment [7] concerns the target Bile acid receptor (Homo sapiens) (UniProt Q96RI1). Nature of the experiment: qHTS assay for small molecule antagonists of farnesoid X receptor signaling (AID 588526; calls by dose curve; note: % is set by controls: 0 for no effect and ±100 for the full control effect). Particulars: HEK293T FXR-UAS-bla, beta-lactamase ratio, antagonist mode; series mostly up to 76.7 µM. The procedure, abridged: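 Concentration-response titrations were fitted to the Hill equation for half-maximal inhibition and maximal response, with data normalised to 50 uM chenodeoxycholic acid and DMSO control wells. Cells: FXR-UAS-bla HEK293T, dialyzed FBS.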

Experiment [8] can be described thus: qHTS assay for small molecule antagonists of peroxisome proliferator-activated receptor delta signaling (AID 588535; active = well fitted inhibition curve with a large enough effect in the signal ratio, with a control signal flat, not every such curve was filed as active; the % refers to the signal ratio;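 for max response: cells co-treated with a PPAR-delta agonist as stimulator during compound exposure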). The settings on record: HEK293T PPARd-UAS-bla, beta-lactamase FRET ratio, 18 h; 460 nm channel. The method in brief: (§1)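 Reporter: UAS-bla under PPAR-delta response element, HEK293T host. Medium: 2% charcoal/dextran FBS. Dosing: titration, 18 hrs, 37 C. Detection: CCF4, 2 hrs RT, 405 ex/460 and 530 em.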

Experiment [9] addresses Peroxisome proliferator-activated receptor delta (Homo sapiens) (UniProt Q03181). The description is as above. The settings on record: HEK293T PPARd-UAS-bla, beta-lactamase FRET ratio, 18 h; series mostly up to 76.7 µM. The method in brief: as §1
Experiment [10] deals with Peroxisome proliferator-activated receptor gamma (Homo sapiens) (UniProt P37231). Briefly: qHTS assay for small molecule antagonists of peroxisome proliferator-activated receptor gamma signaling (AID 588537; active = well fitted inhibition curve with a large enough effect in the signal ratio, with a control signal flat, not every such curve was filed as active; the % refers to the signal ratio;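 note: reporter cells co-stimulated with 50 nM rosiglitazone agonist during compound treatment; % of control where 0% means no effect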). The settings on record: HEK293 PPARg-UAS-bla, beta-lactamase ratio, antagonist mode; series mostly up to 76.8 µM. The method in brief:
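We seeded GeneBLAzer HEK293 reporter cells at 3000 per well, allowed 6-6.5 h attachment at 37 C, then co-treated with test compound titrations and 50 nM rosiglitazone overnight (16 h). Inhibition was quantified from 460/530 nm emission ratios.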

In experiment [11] the target is Vitamin D3 receptor (Homo sapiens) (UniProt P11473). Nature of the experiment: qHTS assay for small molecule antagonists of vitamin D receptor signaling (AID 588541; calls by dose curve;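 note: receptor activated by calcitriol during compound treatment; % is set by controls: 0 for no effect and ±100 for the full control effect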). The settings on record: HEK293T VDR-UAS-bla, beta-lactamase ratio, antagonist mode; series mostly up to 76.7 µM. The method in brief:
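VDR-UAS-bla HEK293T cells (2000/well, 2% charcoal-stripped FBS) were treated with titrated compounds plus 1-alpha,25-dihydroxyvitamin D3 (50 nM or 3 nM final) for 16 h at 37 C. CCF4 beta-lactamase fluorescence was read; Hill fits gave IC50.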

Experiment [12] shares this target. Briefly: qHTS assay for small molecule agonists of vitamin D receptor signaling (AID 588543; calls by dose curve;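 note: 0% = DMSO basal and 100% = reference agonist control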). Particulars: HEK293T VDR-UAS-bla, beta-lactamase ratio, 16 h; series mostly up to 76.8 µM. The procedure, abridged:
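Measured: β-lactamase reporter activity (CCF4, 405 nm excitation, 460/530 nm emission) in HEK293T VDR-UAS-bla cells after 16 h compound exposure at 37 °C. Normalization against 50 nM 1α,25-dihydroxyvitamin D3 and DMSO; Hill-fit EC50.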

Experiment [13] is described as follows: Cellular Toxicity (caspase-3) H-4-II-E (AID 663).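 Note: cells exposed to compound for 16 hr before readout.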 The settings on record: H-4-II-E rat hepatoma, scaled: DMSO 0%, 100 µM tamoxifen 100%; series mostly up to 92.2 µM. The method in brief: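 Luminescence from caspase-cleaved aminoluciferin substrate, read 20 min after reagent addition, reports caspase 3/7 activation in rat H-4-II-E cells after 16 hr compound exposure. Normalized to DMSO (basal) and 100 uM tamoxifen (100%); AC50 from Hill fits.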

Experiment [14] can be described thus: MultiTox-Fluor Cytotoxicity Assay - LYMP1-001 - Dead Cells (AID 946).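 Note: 0% = DMSO and 100% = tetraoctylammonium bromide.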 The settings on record: LYMP1-001 lymphoblastoid cells, dead-cell protease fluorescence; series mostly up to 92.2 µM. The procedure, abridged: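 Seed 2500 LYMP1-001 cells/well, incubate 5 hr at 37 C; add compound, 16 hr at 37 C; add MultiTox-Fluor reagent, 60 min RT; read dead-cell fluorescence Ex/Em=485/520. Normalize to DMSO and 15 uM tetraoctylammonium bromide.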

The nature of experiment [15]: Cell Viability - LYMP2-019 (AID 973).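 Note: cells exposed to compound for 24 h at 37 °C; 0% = DMSO alone and full effect = 92 µM tetraoctylammonium bromide; nearly all actives have a fitted effect of over 55% in size.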 Particulars: LYMP2-019 lymphoblastoid cell line viability; series mostly up to 92.2 µM. The method in brief: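 Human lymphoblastoid LYMP2-019 cells (2500/well) preincubated 5 h at 37 C, then treated 24 h at 37 C in complete medium. Viability by CellTiter-Glo ATP luminescence after 30 min at room temperature; AC50 from Hill fits.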

Experiment [16] is described as follows: Cell Viability - LYMP2-021 (AID 974).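 Note: compound exposure lasts 24 hours at 37 °C; % is set by controls: 0 for no effect and ±100 for the full control effect; nearly all actives have a fitted effect of over 55% in size.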 The settings on record: LYMP2-021 lymphoblastoid cells viability; series mostly up to 92.2 µM. The procedure, abridged:
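Human lymphoblastoid LYMP2-021 cells, 2500/well in complete medium, treated 24 hours at 37 C. Intracellular ATP by CellTiter-Glo luminescence (30 min, RT); AC50 from Hill fits of concentration-response.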

Experiment [17] in a line: qHTS assay for small molecule agonists of the antioxidant response element (ARE) signaling pathway (AID 651741; active = well fitted activation curve with a large enough effect in the signal ratio; the % refers to the signal ratio; note: potency is the fitted concentration of half-maximal effect; for activation: % of control where 0% means no effect). The settings on record: HepG2 ARE-bla reporter, beta-lactamase FRET ratio, 16 h; series mostly up to 96 µM. The method in brief:
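Compounds in DMSO are pinned onto HepG2 ARE-bla cells (2,000/well) that were preincubated 5 h; plates stay 16 h at 37 C, then beta-lactamase activity is detected with LiveBLAzer B/G substrate by fluorescence.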

Experiment [18] in a line: Cellular Toxicity (caspase-3) BJ (AID 658). The settings on record: BJ fibroblasts, luminescence, normalized: DMSO 0%, staurosporine 100%; series mostly up to 91.7 µM. The method in brief: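 Luminescent aminoluciferin-substrate cleavage reports caspase 3/7 activity in normal human BJ fibroblasts after 16 hr compound exposure at 37 °C. Normalized to DMSO (basal) and 10 uM staurosporine (100%); AC50 from Hill fit of concentration-response.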

A short description of experiment [19]: Cellular Toxicity (caspase-3) Hek293 (AID 664).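 Note: cells exposed to compound for 16 h at 37 °C before readout.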 Particulars: HEK293 caspase-3 activation, DMSO = 0%, 100 µM tamoxifen = 100%; series mostly up to 92.2 µM. The method in brief:
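HEK293 cells in complete medium treated 16 h at 37 °C, then Caspase-Glo 3/7 luminescence read after 20 min at room temperature. Normalized to DMSO and 100 uM tamoxifen; AC50 from Hill fit of concentration-response.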

Experiment [20] in a line: Cell Viability - NIH 3T3 (AID 541).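 Note: plate controls were DMSO alone for no effect and tamoxifen positive control for full effect; nearly all actives have a fitted effect of over 25% in size.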 The settings on record: NIH 3T3 cell viability, qHTS; activity change, negative = cytotoxicity: at 92.2 µM (top of the series). The procedure, abridged:
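Mouse NIH 3T3 fibroblasts, 1000 cells/well, rested 5 hr at 37 °C, then exposed to compound for 40 hr at 37 °C in complete medium. Viability read as intracellular ATP by CellTiter-Glo luminescence; AC50 from Hill-equation fits of concentration-response data.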

Sequence of Vitamin D3 receptor (Homo sapiens) (P11473 whole entry, looked up): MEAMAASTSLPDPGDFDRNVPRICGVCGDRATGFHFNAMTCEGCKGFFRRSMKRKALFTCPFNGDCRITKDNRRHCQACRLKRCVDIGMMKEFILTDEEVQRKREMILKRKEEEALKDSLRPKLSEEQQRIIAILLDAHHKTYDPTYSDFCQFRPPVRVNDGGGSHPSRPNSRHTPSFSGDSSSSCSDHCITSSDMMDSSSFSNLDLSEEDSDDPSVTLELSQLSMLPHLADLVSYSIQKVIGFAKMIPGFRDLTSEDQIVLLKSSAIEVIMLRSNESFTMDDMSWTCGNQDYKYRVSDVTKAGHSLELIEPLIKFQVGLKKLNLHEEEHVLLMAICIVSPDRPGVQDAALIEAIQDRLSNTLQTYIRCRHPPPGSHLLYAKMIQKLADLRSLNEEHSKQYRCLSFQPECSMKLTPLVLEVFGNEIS
Sequence of Peroxisome proliferator-activated receptor delta (Homo sapiens) (Q03181 whole entry, looked up): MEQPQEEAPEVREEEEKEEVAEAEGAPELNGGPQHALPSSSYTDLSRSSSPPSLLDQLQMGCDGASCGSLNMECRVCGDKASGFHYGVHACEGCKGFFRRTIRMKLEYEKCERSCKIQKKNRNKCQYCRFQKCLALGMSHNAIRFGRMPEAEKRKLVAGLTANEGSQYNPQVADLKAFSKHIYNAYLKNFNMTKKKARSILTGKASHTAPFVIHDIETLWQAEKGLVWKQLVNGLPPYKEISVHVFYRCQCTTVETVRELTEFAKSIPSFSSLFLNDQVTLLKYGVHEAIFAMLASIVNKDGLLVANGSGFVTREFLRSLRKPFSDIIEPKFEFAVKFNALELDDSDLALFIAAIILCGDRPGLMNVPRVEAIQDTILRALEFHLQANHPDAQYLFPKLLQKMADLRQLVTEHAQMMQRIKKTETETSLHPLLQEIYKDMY
Sequence of Peroxisome proliferator-activated receptor gamma (Homo sapiens) (P37231 whole entry, looked up): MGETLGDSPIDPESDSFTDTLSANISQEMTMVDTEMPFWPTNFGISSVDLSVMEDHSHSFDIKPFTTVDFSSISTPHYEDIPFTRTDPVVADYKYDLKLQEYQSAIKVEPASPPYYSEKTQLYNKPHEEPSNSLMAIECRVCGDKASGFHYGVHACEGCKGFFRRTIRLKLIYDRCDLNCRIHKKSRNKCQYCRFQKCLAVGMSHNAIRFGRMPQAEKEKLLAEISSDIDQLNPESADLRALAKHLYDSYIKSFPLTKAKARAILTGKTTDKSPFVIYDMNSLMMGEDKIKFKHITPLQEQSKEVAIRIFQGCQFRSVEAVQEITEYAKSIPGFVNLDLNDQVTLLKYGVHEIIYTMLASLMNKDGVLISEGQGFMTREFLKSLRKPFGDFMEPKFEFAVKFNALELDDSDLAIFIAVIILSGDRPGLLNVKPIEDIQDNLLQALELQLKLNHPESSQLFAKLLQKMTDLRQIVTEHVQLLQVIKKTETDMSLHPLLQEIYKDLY
Sequence of Bile acid receptor (Homo sapiens) (Q96RI1 whole entry, looked up): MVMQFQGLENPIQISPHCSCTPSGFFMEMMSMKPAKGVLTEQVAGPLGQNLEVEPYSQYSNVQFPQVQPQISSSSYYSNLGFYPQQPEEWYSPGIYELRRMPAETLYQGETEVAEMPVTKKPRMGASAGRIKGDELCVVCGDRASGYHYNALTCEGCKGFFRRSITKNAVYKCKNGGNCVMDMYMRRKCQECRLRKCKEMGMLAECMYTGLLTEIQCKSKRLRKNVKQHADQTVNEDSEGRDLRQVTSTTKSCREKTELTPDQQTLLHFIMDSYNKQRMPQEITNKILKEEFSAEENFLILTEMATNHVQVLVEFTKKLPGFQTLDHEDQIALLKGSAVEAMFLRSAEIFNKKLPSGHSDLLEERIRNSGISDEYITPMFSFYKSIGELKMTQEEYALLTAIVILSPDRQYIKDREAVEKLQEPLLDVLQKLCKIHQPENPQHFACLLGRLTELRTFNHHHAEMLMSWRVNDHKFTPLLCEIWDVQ

For the compound `ClCBr`, the Potency in [1] and in experiment [2] was > 92 µM (inactive) in each case. Besides, the figures for the caspase-3 activation in [3], in experiment [5] and in experiment [6] were -0.634% (inactive), -2% (inactive) and -5.04% (inactive), respectively. Besides, the call in experiment [4], in experiment [7], in experiment [11] and in experiment [12] was inactive. Also, the max response in experiment [8] stood at 36.6%. Further, the Potency result in [9] and in experiment [10] was “inactive” each time.
Regarding `BrCCBr`, the Potency in experiment [1] is > 92 µM (inactive). The caspase-3 activation in [3] was -0.244% (inactive); in experiment [5] it was -3.9% (inactive); in experiment [6], -15.1% (inactive). In addition, the call in experiment [4], in experiment [13], in experiment [11] and in experiment [12] was inactive. In addition, the Potency entry in experiment [14], in [15], in experiment [16], in experiment [9], in experiment [10] and in experiment [17] was “inactive” throughout. Further, the max response in [8] was -6.18% and 14.8%.
As for `CC(Cl)Cl`, the Potency in [1] was > 92 µM (inactive). Also, the result in experiment [18], in [4], in experiment [19], in experiment [7], in [11] and in experiment [12] was inactive. Further, the caspase-3 activation in [5] was -4.66% (inactive); in experiment [6] it was -1.5% (inactive). The Potency result in [15], in experiment [9] and in [17] was “inactive” each time. Also, the max response in experiment [8] was 2.53%.
For `CC(C)(C)OO`, the Potency in [1] was > 92 µM (inactive). Also, the activity change, negative = cytotoxicity in experiment [20] was -4.73% (inactive) and 1.03% (inactive). Besides, the outcome in experiment [13], in experiment [11] and in experiment [12] was inactive. Moreover, the caspase-3 activation in [5] is -2.06% (inactive) and -1.93% (inactive); in experiment [6], 12.8% (inactive) and -1.63% (inactive). Besides, the Potency result in experiment [15], in experiment [9], in experiment [10] and in [17] was “inactive” throughout. Besides, the max response in experiment [8] is 26.2% and -4.41%.
Take `Cc1ccc(O)c(C)c1`: the results for the Potency in experiment [1], in experiment [2] and in [17] were > 92 µM (inactive), > 92 µM (inactive) and 398 µM (active), respectively. Further, the activity change, negative = cytotoxicity in [20] was 3.22% (inactive). In addition, the caspase-3 activation in experiment [3] was 2.67% (inactive); in experiment [6], -3.58% [at 91.7 µM] (inactive). Besides, the outcome in [4] and in [13] was inactive. For the same compound, the max response in [8] is -17.8% and 29.7%. The Potency result in experiment [9] and in experiment [10] was “inactive” in each case.
For `CCOc1ccc(N)cc1`, the Potency in [1] is > 92 µM (inactive). Besides, the result in [4], in experiment [19], in [7] and in experiment [12] was inactive. The caspase-3 activation in experiment [6] is -17.4% (inactive). Moreover, the Potency result in experiment [14] and in experiment [15] was “inactive” in each case.
`c1ccc(OP(Oc2ccccc2)Oc2ccccc2)cc1`: the Potency in [1] and in experiment [2] was > 92 µM (inactive) throughout. In [20], the activity change, negative = cytotoxicity was 7% (inactive). For the same compound, the result in experiment [18], in experiment [4], in [13], in experiment [11] and in experiment [12] was inactive. Also, the caspase-3 activation in experiment [6] was 1.22% (inactive). Further, the Potency result in experiment [14], in [16] and in [10] was “inactive” throughout.
Regarding `S=C=Nc1cccc2ccccc12`, the Potency in [2] is > 92 µM (inactive); in experiment [17], 47.3 µM (active). Further, the activity change, negative = cytotoxicity in experiment [20] was 1.16% (inactive). The caspase-3 activation was 1.77% (inactive) in experiment [3] and 0.808% (inactive) in [5]. Also, the outcome in experiment [18], in [4], in [7], in experiment [11] and in [12] was inactive. For the same compound, the Potency entry in experiment [16] and in experiment [9] was “inactive” each time. For the same compound, the max response in experiment [8] is -3.26%.
